The campaign covered roughly 39,000 compounds. About 220 (0.56%) showed activity. This excerpt belongs to a sample that is enriched for actives.
The compounds below were run on Escherichia coli K-12 BW25113 (assay: relative growth (OD600 normalised to plate interquartile mean) (fraction); higher = less growth inhibition, active = 0.2 or less). Conditions: 50 µM; LB; incubation time: overnight (16-24 h).
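Further: Wild-type cells incubated without shaking, value is the mean of two biological replicates.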

Row | Structure (SMILES) | relative growth
1 | NCCONC(=O)[C@@H]1CC[C@@H]2CN1C(=O)N2OS(=O)(=O)O | 0.0923 (active)
2 | COC[C@H](C)N1C[C@H](C)[C@@H](CN(C)Cc2ccc(Oc3ccccc3)cc2)Oc2c(NC(=O)c3ccncc3)cccc2C1=O | 1 (inactive)
3 | CC(C)NC(=O)N[C@@H]1CC[C@@H](CCN)O[C@H]1CO | 0.989 (inactive)
4 | CC(C)[C@@H](CC[C@@H](C)[C@H]1CC[C@H]2[C@@H]3[C@H](O)C[C@H]4C[C@@H](NCCCNCCCCNCCCN)CC[C@]4(C)[C@H]3CC[C@]12C)OS(=O)(=O)O | 0.152 (active)
5 | CC(CCC(=O)O)C1CCC2C3C(O)CC4CC(O)CCC4(C)C3CCC12C (configuration not stated) | 1.01 (inactive)
6 | C/C=C/c1ccc2c(c1)O[C@@H](CN(C)C(=O)c1ccc3c(c1)OCO3)[C@@H](C)CN([C@H](C)CO)S2(=O)=O | 1.01 (inactive)
7 | C[C@H](CO)N1C[C@H](C)[C@H](CN(C)S(=O)(=O)c2ccccc2)Oc2ccc(NC(=O)C3CC3)cc2CC1=O | 1 (inactive)
8 | C[C@H]1CN([C@@H](C)CO)C(=O)c2cccc(NC(=O)Nc3ccccc3)c2O[C@@H]1CN(C)S(C)(=O)=O | 0.991 (inactive)
9 | CO[C@@]1(NC(=O)CSC[C@@H](N)C(=O)O)C(=O)N2C(C(=O)O)=C(CSc3nnnn3C)CS[C@@H]21 | 1 (inactive)
10 | Cc1ccc(S(=O)(=O)N[C@@H]2C=C[C@H](CC(=O)NCCN3CCCCC3)O[C@@H]2CO)cc1 | 1.01 (inactive)
11 | CC(C)NC(=O)N(C)C[C@@H]1Oc2c(NS(=O)(=O)c3ccc(Cl)cc3)cccc2C(=O)N([C@@H](C)CO)C[C@@H]1C | 1.09 (inactive)
12 | CC(C)NC(=O)Nc1ccc2c(c1)C(=O)N([C@@H](C)CO)C[C@H](C)[C@H](CN(C)CC1CCCCC1)OCCCC[C@H](C)O2 | 1.01 (inactive)
13 | O=c1nc[nH]c2n[nH]cc12 | 1.03 (inactive)
14 | C[C@H](CO)N1C[C@H](C)[C@@H](CN(C)C(=O)NC2CCCCC2)Oc2ccc(NC(=O)Nc3cccc4ccccc34)cc2C1=O | 1.04 (inactive)
15 | CC(C)(O/N=C(\C(=O)N[C@@H]1C(=O)N2C(C(=O)O)=C(C[n+]3ccccc3)CS[C@H]12)c1csc(N)n1)C(=O)O | 0.0433 (active)
16 | CN(C)c1cc(NC(=O)CNC(C)(C)C)c(O)c2c1C[C@H]1C[C@H]3[C@H](N(C)C)C(=O)C(C(N)=O)=C(O)[C@@]3(O)C(=O)[C@H]1C2=O | 1 (inactive)
17 | COc1ccccc1C#Cc1cnc2c(c1)C(=O)N([C@@H](C)CO)C[C@@H](C)[C@@H](CN(C)C(=O)c1ccc3c(c1)OCO3)O2 | 1.03 (inactive)
18 | CCCCCCCCCCCCCCCC(=O)OC[C@@H](NC(=O)C(Cl)Cl)[C@H](O)c1ccc([N+](=O)[O-])cc1 | 1.03 (inactive)
19 | C[C@H]1CN([C@@H](C)CO)C(=O)CCCn2nncc2CO[C@@H]1CN(C)Cc1cccc2c1OCCCO2 | 0.992 (inactive)
20 | CCN1CCN(C(=O)NC(C(=O)NC2C(=O)N3C(C(=O)O)=C(CSc4nnnn4C)CSC23)c2ccc(O)cc2)C(=O)C1=O (configuration not stated) | 0.046 (active)
21 | C[C@H]1CCCCO[C@H](CN(C)C(=O)Nc2ccc(F)cc2)[C@@H](C)CN([C@@H](C)CO)C(=O)c2cc(NS(=O)(=O)c3ccc(Cl)cc3)ccc2O1 | 0.987 (inactive)

Row | Structure (SMILES) | relative growth
22 | CC1=C(C(=O)O)N2C(=O)[C@@H](NC(=O)[C@H](N)C3=CCC=CC3)[C@H]2SC1 | 1.03 (inactive)
23 | C[C@@H]1CCCCO[C@@H](CN(C)C(=O)Nc2ccc(C(F)(F)F)cc2)[C@H](C)CN([C@H](C)CO)C(=O)c2cc(NS(=O)(=O)c3cccs3)ccc2O1 | 1.03 (inactive)
24 | O=C(N/N=C/c1ccc(CO)o1)c1ccccn1 | 1 (inactive)
25 | C=CC1=C(C(=O)O)N2C(=O)C(NC(=O)C(=NO)c3csc(N)n3)C2SC1 (configuration not stated) | 0.05 (active)
26 | C[C@H]1CN([C@@H](C)CO)C(=O)c2cc(NC(=O)CCN3CCOCC3)ccc2O[C@H]1CN(C)C(=O)NC1CCCCC1 | 0.98 (inactive)
27 | CCCCCCCCCCCCCCCC[N+](C)(C)C | 0.0755 (active)
28 | N#CC1C(=O)NC(=O)N=C1Nc1ccccc1 (configuration not stated) | 0.981 (inactive)
29 | COc1cccnc1N | 0.99 (inactive)
30 | CC(Cc1cccc(C(F)(F)F)c1)NCCOC(=O)c1ccccc1.Cl (configuration not stated) | 0.815 (inactive)
31 | COc1cc(CN)cc(OC)c1OC | 1 (inactive)
32 | NC(=O)c1cc[n+](CC2=C(C(=O)O)N3C(=O)[C@@H](NC(=O)Cc4cccs4)[C@H]3SC2)cc1 | 1.04 (inactive)
33 | Cc1cc(O)c(C=O)c(O)c1C(=O)O | 1.07 (inactive)
34 | C[C@@H]1CN([C@H](C)CO)S(=O)(=O)c2ccc(C#CC3(O)CCCC3)cc2O[C@H]1CN(C)C(=O)Nc1cccc(F)c1 | 1 (inactive)
35 | CN(c1ccc(N)cc1[N+](=O)[O-])S(C)(=O)=O | 1.02 (inactive)
36 | CCC1OC(=O)C(C)C(OC2CC(C)(OC)C(O)C(C)O2)C(C)C(OC2OC(C)CC(N(C)C)C2O)C(C)(O)CC(C)C(=NOCOCCOC)C(C)C(O)C1(C)O (configuration not stated) | 0.613 (inactive)
37 | CCNC(=O)[C@@H]1[C@@H](CO)[C@@H]2Cn3c(ccc(-c4cccc(C(=O)N(C)C)c4)c3=O)[C@H]1N2 | 1.02 (inactive)
38 | Cn1c(=O)[nH]c(=O)c2c1nc(N1CCN(CC(N)=O)CC1)n2C/C=C/c1ccccc1 | 0.988 (inactive)
39 | NS(=O)(=O)c1ccc(O)c([N+](=O)[O-])c1 | 0.992 (inactive)
40 | C[C@H](CO)N1C[C@H](C)[C@@H](CN(C)C)Oc2ccc(NS(C)(=O)=O)cc2CC1=O | 0.983 (inactive)
41 | CON=C(C(=O)NC1C(=O)N2C(C(=O)[O-])=C(CSc3nc(=O)c([O-])nn3C)CSC12)c1csc(N)n1.O.O.O.[Na+].[Na+] (configuration not stated) | 0.0494 (active)
42 | C=C1c2cccc(O)c2C(=O)C2=C(O)[C@]3(O)C(O)=C(C(N)=O)C(=O)[C@@H](N(C)C)[C@@H]3[C@@H](O)[C@H]12 | 0.225 (inactive)
